# GluA2 TARP mod: modulates AMPAR-stargazin complexes; HEK293 GluA2+stargazin, membrane potential dye (FDSS), glutamate EC50; hits were called plate by plate, in both directions; O88602+P19491; 40,000 compounds, 3.5% hits; calls only at 30 µM;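 active means any of four per-well response measures lying three or more SD from its plate-wide compound average, in either direction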
# GIRK2 activator: GIRK2 channel activators by thallium flux; P48051; HEK293 GIRK2/NPY4 cells, thallium flux fluorescence; activation (% efficacy), % for hits at 37.5 µM; 34,000 tested, under 10 active;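 active means primary screen hit, no activity in plain HEK293 cells, and in GIRK2-only cells above 5% efficacy rising with concentration; inactive means the rest, including fluorescent compounds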;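 further: efficacy is normalized control-subtracted fluorescence 15 s after thallium addition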
# Calls only; - = inactive; . = not tested or not shown; + = active, no number. The entries come from a sample that favours hits as a whole.
SMILES,GluA2 TARP mod,GIRK2 activator
COc1cc(N2CCN(S(=O)(=O)c3c(C)noc3C)CC2)nc(OC)n1,-,-
Cc1cccc(-n2ncc3c(=O)n(CC(=O)N4CCOCC4)cnc32)c1C,-,.
CCOc1ccccc1C(=O)Nc1ccc2nc(C)n(-c3ccccc3)c(=O)c2c1,-,.
Cc1cccc(Nc2ccc(N3CCN(S(=O)(=O)c4c(C)noc4C)CC3)nn2)n1,+,-
COc1ccc(-c2nnc(NC(=O)Cc3ccc(SC)cc3)o2)c(OC)c1,+,.
O=S(=O)(NCC(O)c1ccc(C(F)(F)F)cc1)c1ccc(Br)s1 (stereo not given),+,.
COc1ccc(S(=O)(=O)N2CCCCCC2)c(C)c1C,-,.
Cc1cc(N2CC(C)OC(C)C2)nc2ccccc12 (stereo not given),+,.
Cc1cc(C)c(C)c(OCC(O)CN2CC(C)CC(C)C2)c1 (stereo not given),+,-
CC1=NN(c2ccccc2)C(=O)C1C(=O)c1ccc(Br)o1 (stereo not given),+,-
CCC(C(=O)Nc1cc(-c2ccco2)nn1-c1nc(C)c(C)c(=O)[nH]1)c1ccccc1 (stereo not given),-,-
CCC(C(=O)N1CCN(CCn2ccnc2)CC1)c1ccccc1 (stereo not given),.,-
CCC(CC)C(=O)N1CC(=O)Nc2ccccc21,-,.
CCCCCn1c(=O)c2c(nc3n2CC(C)CN3c2ccc(OC)cc2OC)n(C)c1=O (stereo not given),-,.
COc1ccc(OC)c(/C=C2\Oc3cc(OCC(N)=O)ccc3C2=O)c1,-,.
Cc1ccc(CNC(=O)Cn2cnc(C(C)C)cc2=O)cc1,+,-
COc1ccc(-c2nnc(NC(=O)C3CC3)o2)c(OC)c1,+,.
CC(=O)Nc1ccc(C(=O)NCCNC(=O)Nc2ccc(C(C)(C)C)cc2)cc1,.,-
Cc1noc(C)c1S(=O)(=O)NCC1CCN(C(=O)Oc2ccccc2)CC1,-,-
COc1ccc(N2C(=O)CS(=O)(=O)C23C(=O)N(Cc2ccccc2C)c2ccccc23)cc1 (stereo not given),+,.
Cc1cc(NC(=O)C(C)Oc2ccccc2)n(-c2nc(-c3ccccc3)cs2)n1 (stereo not given),.,-
c1ccn2cc(C34CC5CC(CC(C5)C3)C4)nc2c1,+,.
Cc1cn2c3c(=O)n(Cc4ccccc4Cl)c(=O)n(C)c3nc2n1CCO,-,-
O=C(CCc1csc(NS(=O)(=O)c2ccccc2)n1)Nc1nc2ccccc2s1,-,-
CCc1ccc(S(=O)(=O)NCC2CCN(C3CCCC3)CC2)cc1,-,.
SMILES,GluA2 TARP mod,GIRK2 activator
COc1ccc(S(=O)(=O)Nc2ccc3c(c2)CCCN3S(=O)(=O)c2ccccc2)cc1OC,-,.
Cc1ccc(C(CNC(=O)COc2ccc3ccccc3c2)N2CCOCC2)cc1 (stereo not given),+,-
COC(=O)c1c(NC(=O)Cc2ccc(F)cc2)sc2c1CCN(C(C)C)C2,+,-
COc1ccc(N=Cc2c(NCCO)nc3c(C)cccn3c2=O)cc1,+,-
COc1ccc(-c2noc(C3CCN(S(=O)(=O)c4ccc(C)cc4)CC3)n2)cc1,+,-
Cc1nnc(NC(=O)CCc2csc(NS(=O)(=O)c3ccccc3)n2)s1,+,-
CCOC(=O)c1c(SCc2cc(C)ccc2C)nc(=O)[nH]c1C,-,-
O=C(Cc1cccs1)NCC(O)c1ccsc1 (stereo not given),-,-
Cc1cc(C(=O)N2CCOCC2)nn1CC(=O)Nc1ccc(Oc2ccccc2)cc1,-,-
O=S(=O)(NCC(O)c1ccsc1)c1ccccc1Cl (stereo not given),-,-
CCc1ccc(NC(=O)C(=O)Nc2ccc([N+](=O)[O-])cc2)cc1,-,.
COc1cc([N+](=O)[O-])ccc1NC(=O)c1ccc(=O)n(Cc2ccccc2)c1,+,-
O=C(NC1CCCCC1)N1CCN(Cc2nc(-c3cccs3)cs2)CC1,-,-
CSc1ccc(CC(=O)Nc2ccc([N+](=O)[O-])cc2)cc1,+,.
COc1ccccc1N1CCCn2c1nc1c2c(=O)n(CC(=O)OCc2ccccc2)c(=O)n1C,-,.
Cc1cc(C)cc(OCC(O)Cn2c(C3CC(=O)N(Cc4ccccc4)C3)nc3ccccc32)c1 (stereo not given),-,-
COc1ccccc1-c1nnc(NC(=O)c2ccc(C(C)=O)cc2)o1,-,.
Cc1cccnc1NC(=O)c1ccc(S(=O)(=O)Nc2ccc(OC(F)(F)F)cc2)o1,-,-
COc1ccc(CCNC(=O)Nc2ccc3c(c2)N(C(=O)c2ccccc2)CCC3)cc1,.,-
COc1ccc(-n2c(C)cn3c4c(=O)n(Cc5ccccc5C)c(=O)n(C)c4nc23)cc1,-,.
O=C(Cn1nc(-c2cccnc2)ccc1=O)Nc1nc2ccccc2[nH]1,+,-
C=CCN1CC(c2nc3ccccc3n2Cc2c(C)c(C)cc(C)c2C)CC1=O (stereo not given),+,.
O=C(NCc1ccsc1)C1CCCCC1,+,-
Cc1ccc(S(=O)(=O)N2CCC(C(=O)Nc3nc(-c4ccccc4)cs3)CC2)cc1,-,.
CC(O)(CNC(=O)c1cc(Cl)ccc1Cl)c1ccc2c(c1)OCO2 (stereo not given),-,-
SMILES,GluA2 TARP mod,GIRK2 activator
Cc1nn(-c2nc3ccccc3[nH]2)c(=O)c2ccccc12,+,.
Cc1nc(Nc2cccc(F)c2)nc(N2CCOCC2)c1[N+](=O)[O-],-,-
Cc1cc(C)c2c(n1)nn1c(NCCN3CCOCC3)cc(C)nc21,+,-
O=C(NCC1CCN(C(=O)COc2ccccc2)CC1)Nc1cccc(C(F)(F)F)c1,+,-
O=C(Nc1ccc(-n2cnnn2)cc1)C1COCC(=O)N1Cc1ccccc1 (stereo not given),-,-
Cn1c(=O)c2cc(C(=O)N3CCN(C(=O)c4ccco4)CC3)sc2n(C)c1=O,-,-
COc1ccc(F)cc1S(=O)(=O)NCC(O)c1ccc(C(F)(F)F)cc1 (stereo not given),-,-
CN1CCN(c2nc(Nc3cccc(O)c3)nc3ccccc23)CC1,+,.
O=C(c1cccs1)N(C(=O)N1CCCCC1)c1cccc(Cl)c1,-,-
COc1cc(OC)cc(C(=O)Nc2ccc(N3CCCC3=O)cc2)c1,-,-
CS(=O)(=O)N1CCC(C(=O)Nc2nnc(-c3cc(Cl)ccc3Cl)o2)CC1,.,-
COc1ccc(S(=O)(=O)NCC(O)c2ccsc2)c(C)c1 (stereo not given),-,-
CSc1ccc(-c2noc(CSc3nc4ccccc4c(=O)n3Cc3ccco3)n2)cc1,-,.
O=C(Nc1ccc(Cl)cc1)N(CCCO)CC(O)Cn1c2ccccc2c2ccccc21 (stereo not given),+,-
COc1ccc(S(=O)(=O)CCCC(=O)Nc2nc(-c3cc(Cl)sc3Cl)cs2)cc1,-,-
O=C(NCCOc1ccc2nnc(-c3ccccc3)n2n1)Nc1ccccc1,-,-
COc1ccc(Cl)cc1C(=O)NCC(O)(c1cccs1)C1CC1 (stereo not given),+,-
COC(=O)N1CCC(CNS(=O)(=O)c2ccc3c(c2)CCCC3)CC1,-,-
Cc1ccnc(Nc2ccc(N3CCN(S(=O)(=O)c4ccc(F)cc4)CC3)nn2)c1,.,-
COc1ccc(-n2nnnc2SC(C)C(=O)Nc2ccc(C(=O)O)cc2)cc1 (stereo not given),+,.
COc1ccc(-c2cc(C(=O)O)[nH]n2)c(OC)c1,-,-
CCCc1ccc(S(=O)(=O)NCC2CCN(C3CCCC3)CC2)cc1,+,.
Cc1ccc(OCC(=O)Nc2ccc3c(c2)CCCN3S(=O)(=O)c2ccc(C)cc2)cc1,-,.
O=S(=O)(NCC(O)c1ccc(C(F)(F)F)cc1)c1ccc(F)c(Cl)c1 (stereo not given),+,-
COc1ccc(S(=O)(=O)Nc2nc(CCC(=O)NC(C)C)cs2)cc1,-,-
O=C(Nc1ccc2c(c1)CN(S(=O)(=O)c1ccccc1)CC2)c1cnccn1,+,-
O=C(Nc1ccc(F)c(C(F)(F)F)c1)C1CN(C(=O)c2cccs2)C1,-,-
CCC(=O)Nc1nnc(-c2ccc3c(c2)CCCC3)o1,-,-
CCOC(=O)N1CCN(C(=O)CN2CCC(Cn3cnc4ccccc43)CC2)CC1,-,-
